# Assay outcomes: PubChem BioAssay, National Center for Advancing Translational Sciences (NCATS)
# Sampled rows, rich in hits. Any-hit rate of the full collection: about 6.1%.
# GBA mod: human lysosomal glucosylceramidase modulation; hit rate 1.1% among 48,000; AID 360; purified enzyme, resorufin glucoside fluorescence (screen aimed at inhibitors), 20 min; P04062; Potency, µM; in the data active = potency below about 15 µM; inconclusive = mostly about 16 µM to 33 µM;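 note: the screen sought inhibitors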
#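 Compounds titrated against 0.2 nM normal enzyme, 30 uM resorufin beta-D-glucopyranoside substrate, citrate/phosphate buffer with taurocholate and tween-20, pH 5.9. Reaction ran 20 min at room temperature; fluorescence (Ex 548/Em 600) gave AC50.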
# HEK293 cAMP cs: raises cAMP in parental HEK293 cells, TSHR agonist counter-screen | Potency, µM (series often up to 57.1 µM), for inactives: top-dose activation, usual class: activators | hit rate 2.5% among 73,000 | AID 938 | parental HEK293 CNG cAMP sensor, membrane potential fluorescence; note: % of control where 0% means no effect; nearly all actives have a fitted effect of over 55% in size
#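 Parental HEK 293 cells stably expressing a modified CNG channel (no TSHR) report cAMP rise as membrane depolarization. Membrane potential dye with 100 uM RO 20-1724 was loaded for 60 min at room temperature, then compound added for 30 min; fluorescence read at 590 nm.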
# PK Bst: modulators of Bacillus stearothermophilus pyruvate kinase; purified pyruvate kinase, luminescence ATP production; ribose 5-phosphate activator present at AC10; Potency, µM; hit rate 1.2% among 51,000; in the data active = potency below about 11 µM; inconclusive = mostly about 12 µM to 25 µM;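 the screen sought inhibitors and activators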;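 note: scaled between full activation by ribose 5 phosphate and full inhibition by luteolin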
# TSHR ag: TSH receptor (human) agonism; P16473; HEK293-CNG-TSHR cells (CNG channel as cAMP sensor), membrane potential dye, cAMP; Potency, µM (series often up to 57.1 µM), inactives show top-dose activation, usual class: activators; hit rate 0.48% among 73,000; active = well fitted activation curve with a large enough effect in the main read-out, with a control signal flat, not every such curve was filed as active; inconclusive = small, poorly fitted or top-dose-only effect, or a change in a side signal; inactive = no such curve, though single readings can be large or run the other way; % of control where 0% means no effect;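 note: the control signal comes from parental cells without the receptor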
#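 HEK 293 cells stably expressing TSHR and a cAMP-gated CNG channel; parental CNG-only cells as counterscreen. Cells preloaded 60 min with membrane potential dye plus 100 uM RO 20-1724, then compound 30 min; fluorescence read at 590 nm.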
# Luciferase inh: firefly luciferase inhibition. AID 411. Potency, µM (doses to about 57.1 µM), for the others: at the top dose activity change, negative = inhibition, usual class: inhibitors. hit rate 2.2% among 72,000. purified firefly luciferase, luminescence, 8 min; note: % is set by controls: 0 for no effect and ±100 for the full control effect; nearly all actives have a fitted effect of over 40% in size
# Target sequence (P08659 whole entry, looked up): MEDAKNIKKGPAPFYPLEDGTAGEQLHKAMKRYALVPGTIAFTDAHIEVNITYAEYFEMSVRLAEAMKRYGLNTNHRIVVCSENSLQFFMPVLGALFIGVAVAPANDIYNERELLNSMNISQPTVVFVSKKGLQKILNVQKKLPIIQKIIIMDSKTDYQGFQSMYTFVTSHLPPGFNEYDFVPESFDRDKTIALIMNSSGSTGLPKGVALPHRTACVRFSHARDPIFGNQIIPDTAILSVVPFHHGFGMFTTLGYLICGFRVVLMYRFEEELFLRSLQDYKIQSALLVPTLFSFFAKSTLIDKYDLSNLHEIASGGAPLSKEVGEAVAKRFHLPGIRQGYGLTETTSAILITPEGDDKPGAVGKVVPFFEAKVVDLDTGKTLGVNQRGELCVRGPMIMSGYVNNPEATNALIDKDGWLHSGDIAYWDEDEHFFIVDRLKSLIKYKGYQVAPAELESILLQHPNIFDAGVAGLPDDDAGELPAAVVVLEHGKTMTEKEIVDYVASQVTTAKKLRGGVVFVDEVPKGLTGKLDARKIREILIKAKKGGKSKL
#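 Compounds were tested as concentration series (qHTS) against purified P. pyralis luciferase with luciferin and 10 uM ATP in 50 mM imidazole pH 7.2, 50 mM KCl, 7 mM MgCl2, 0.01% Tween 20, 0.05% BSA. Luminescence was read after 8 min at ambient temperature.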
# ERK AVP inh: blocks ERK signaling stimulated by vasopressin. Potency, µM (series often up to 57.5 µM), inactives show at the top dose activity, negative = inhibition, most hits filed as inhibitors. AID 995. HEK293-V1b, vasopressin-stimulated pERK AlphaScreen. hit rate 0.99% among 72,000; note: % is set by controls: 0 for no effect and ±100 for the full control effect; nearly all actives have a fitted effect of over 55% in size
#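 V1b-HEK293 cells; cpd 30 min 37C; 25 nM vasopressin 5 min; lyse 10 min; AlphaScreen beads 5 hr RT. Normalized to DMSO basal and 25 nM vasopressin; AC50 by Hill fit.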
# * hit, by the source's call; i = inactive; u = inconclusive; x = not tested or not shown; [ ] = dose if it differs, or a comment. Unless noted, calls come from the whole dose curve; as a rule, active = well fitted curve in the direction sought with a large enough effect; inconclusive = small, poorly fitted or top-dose-only effect, or another doubt; inactive = no such curve, though single readings can be large; an effect the other way counts as inactive or inconclusive. Potency is the fitted concentration of half-maximal effect.
SMILES,GBA mod,HEK293 cAMP cs,PK Bst,TSHR ag,Luciferase inh,ERK AVP inh
CN(C)c1ccc(N/C=C/C(=O)c2ccc(F)cc2)cc1,>77,-6%,u,-11%,0.63µM*,-25%
c1ccc(-c2ccc(OCCOCCn3cncn3)cc2)cc1,>77,19%,x,-5%,13µM*,-15%
CCN1CCN(c2cc(C)c3cc(NC(=O)c4cncc(Br)c4)ccc3n2)CC1,3.7*,4%,>57,2%,-3%,23%
Cc1nn(-c2nc3ccccc3s2)c(N)c1-c1ccccc1,>77,-12%,1.6*,-23%,4µM*,34%
CN(C)Cc1cc(C(C)(C)C)cc(CNC2CCCCC2)c1O,x,u,x,u,3%[11.4 µM],-8%[11.5 µM]
c1ccc(-c2onc3cc4c(cc23)OCCO4)cc1,x,u,x,u,13µM*,u
Cc1nc2oc3c(NCc4ccccn4)ncnc3c2c2c1COC(C)(C)C2,>77,6%,>57,-4%,2%,25µM*
Cc1ccc(-c2noc(C3CCCN(C(=O)c4c(F)cccc4F)C3)n2)cc1 (stereo not given),>77,7.9µM*,>57,u,-10%,u
Cc1ccccc1-c1nc2cc(N)ccc2o1,>77,-9%,u,x,13µM*,-5%
N#CC1=C(N)C(C#N)(C#N)[C@H](c2c(F)cccc2F)[C@H]2CC3(CC=C12)OCCO3,14*,11%,>57,2%,-2%,-3%
COc1cc(/C=C(/C#N)c2ccc(F)cc2)ccc1OCc1ccc(C(=O)O)o1,>77,18%,i,-3%,-23%,-4%
Cc1cc(C(=O)Nc2cc(C)n(Cc3ccc(Cl)cc3)n2)no1,>77,31%,>57,13%,1%,-7%
O=c1cnc2cnc(OCc3ccccc3)nc2n1Cc1ccc(F)cc1,x,u,x,u,-3%[11.4 µM],32%
Cc1ccc(N(C(=O)Cn2nnc3ccccc32)C(C(=O)NCc2ccco2)c2ccc(C)o2)cc1 (stereo not given),x,u,>57,u,1%,12%
CCOC(=O)c1ccc(N)cc1,x,-3%[25.6 µM],x,-12%[25.6 µM],2%[25.5 µM],-3%
Cc1ccc(Cn2nnc3c(=O)[nH]c(C4CCN(S(=O)(=O)c5ccc(C)cc5)CC4)nc32)cc1,14*,17%,>57,6%,2%,u
C=C1C=C(Br)C2(OCCCO2)[C@H]2OC12 (stereo not given in full),x,-2%[11.4 µM],x,-7%[11.4 µM],2%[11.4 µM],-6%[11.5 µM]
C[C@@H](CCC(=O)O)C(=O)O,x,11%[11.4 µM],x,-1%[11.4 µM],2%[11.4 µM],u
CCOc1ccc(OCC)c(NC(=O)C2COc3ccccc3O2)c1 (stereo not given),>77,32µM*,>57,u,0%,12%
Nc1nc(-c2ccccc2)c(-c2ccccc2)c(-c2nc(N)nc(-c3ccccc3)c2-c2ccccc2)n1,x,12%[11.4 µM],x,6%[11.4 µM],2%[11.4 µM],12%[11.5 µM]
O=C(c1cc(-c2ccccc2)on1)N1CCCC1,>77,4%,>57,-4%,1%,-4%
CCCNC(=O)CS(=O)(=O)Cc1nc(-c2cccc(OC)c2)oc1C,x,16%,x,13%,-1%,-15%
O=S(=O)(c1ccc(Oc2ccc(S(=O)(=O)N3CCOCC3)cc2)cc1)N1CCOCC1,x,8%[11.4 µM],x,13%[11.4 µM],1%,-26%
Cc1cc(N2CCN(c3ccccc3)CC2)n2c(n1)nc1ccccc12,x,25µM*,>57,u,-1%,-6%
CC(C=O)Cc1ccc(C(C)(C)C)cc1 (stereo not given),x,u,x,u,x,-8%
Clc1ccccc1-c1nnc2sc(-c3ccccn3)nn12,>77,10%,>57,6%,-2%,2%
COc1ccc(-n2nc(C(=O)Nc3ccc4c(c3)OCO4)c3c4ccccc4n(C)c3c2=O)cc1,x,16µM*,>57,u,2%,-14%
CCn1c(SCC(=O)O)nnc1-c1cc2c(C)nn(-c3ccccc3)c2s1,>77,4%,i,-2%,25µM*,-27%
O=c1c(-c2ccc(F)cc2)nc2cnc(N3CCOCC3)nc2n1C1CC1,x,9%,x,9%,0%[11.4 µM],-17%
